From PubChem BioAssay (NCI) come the findings set out here.

What all share (test): NCI-60 one-dose screen, 48 h (100 = growth as untreated, 0 = no growth, -100 = all killed)
The test system of one assay is HCT-15 colon. The settings on record: 10 µM unless noted.
The next assay relates to HT29 colon. The settings on record: 10 µM unless noted.
A further assay relates to SNB-75 CNS. The settings on record: 10 µM unless noted.
The subject of a further assay is SNB-19 CNS. The settings on record: 10 µM unless noted.
For the next assay, the system named is U251 CNS. The settings on record: 10 µM unless noted.
The subject of a further assay is PC-3 prostate. The settings on record: 10 µM unless noted.
Another assay relates to SK-MEL-5 melanoma. The settings on record: 10 µM unless noted.
The test system of another assay is UACC-62 melanoma. The settings on record: 10 µM unless noted.
Another assay relates to LOX IMVI melanoma. The settings on record: 10 µM.
The next assay has as its system SK-MEL-28 melanoma. The settings on record: 10 µM unless noted.
The test system of the next assay is SK-MEL-2 melanoma. The settings on record: 10 µM unless noted.
The next assay concerns EKVX NSCLC. The settings on record: 10 µM unless noted.
A further assay concerns SN12C renal. The settings on record: 10 µM unless noted.
A further assay relates to UO-31 renal. The settings on record: 10 µM unless noted.
The subject of a further assay is TK-10 renal. The settings on record: 10 µM unless noted.
The subject of another assay is ACHN renal. The settings on record: 10 µM unless noted.
The next assay concerns CAKI-1 renal. The settings on record: 10 µM unless noted.
The next assay concerns CCRF-CEM leukemia. The settings on record: 10 µM unless noted.
A further assay relates to MOLT-4 leukemia. The settings on record: 10 µM unless noted.
The test system of the next assay is A498 renal. The settings on record: 10 µM unless noted.

About 83,000 compounds went through this panel and 20% of them were active in at least one assay; those are over-represented in the sample as a whole.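 Method: cells in 96-well plates; compound added at one concentration; 48 h incubation; percent growth measured; values under 10 scored active.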 Unmarked numbers belong to inactive results. Activity calls are given as the source filed them.

For `O=C(N/N=C\c1ccc(Cl)cc1Cl)c1ccncc1`, the growth is 102% with HCT-15 colon; 90.1% in the assay on HT29 colon; 77.4% with SNB-75 CNS; 92.8% in the assay with SNB-19 CNS; 92.7% with U251 CNS; 94% with PC-3 prostate. Besides, the growth in the assay with SK-MEL-5 melanoma is 98.9%; in the assay with UACC-62 melanoma it was 106%; in the assay with LOX IMVI melanoma, 85.4%; with SK-MEL-28 melanoma it was 103%; in the assay with SK-MEL-2 melanoma, 94.4%; in the assay with EKVX NSCLC it was 101%. For the same molecule, the growth with SN12C renal was 98.7%; in the assay on UO-31 renal, 90.7%; with TK-10 renal, 91.4%; in the assay with ACHN renal it was 105%; with CAKI-1 renal, 99%; in the assay with CCRF-CEM leukemia, 99.6%. In addition, the growth with MOLT-4 leukemia was 94.5%.

For `CCCCOC(=O)c1ccc(NC(=O)CCl)cc1`, the growth in the assay with HCT-15 colon was 14.9%; in the assay on HT29 colon it was 12.8%; in the assay on SNB-75 CNS, 68.9%; in the assay on SNB-19 CNS it was 62.6%; in the assay with U251 CNS it was 4.55% (active); with PC-3 prostate, 51.7%. Moreover, the growth is 58.7% in the assay with SK-MEL-5 melanoma; 52.9% in the assay on UACC-62 melanoma; -43.4% (active) in the assay with LOX IMVI melanoma; 102% in the assay with SK-MEL-28 melanoma; 62.3% in the assay on SK-MEL-2 melanoma; 86% in the assay on EKVX NSCLC. The growth was 18.3% with SN12C renal; 57.9% in the assay with UO-31 renal; 92% in the assay with TK-10 renal; -17.1% (active) with ACHN renal; 99.2% in the assay on A498 renal; -15% (active) in the assay with CCRF-CEM leukemia. For the same molecule, the growth in the assay on MOLT-4 leukemia was 0.49% (active).

With `CC(=O)Nc1ncc(S(=O)(=O)c2ccc([N+](=O)[O-])cc2)s1`, the growth in the assay on HCT-15 colon was 105%; in the assay with HT29 colon it was 108%; with SNB-75 CNS, 103%; in the assay on SNB-19 CNS, 114%; in the assay on U251 CNS, 108%; with PC-3 prostate, 101%. Further, the growth was 113% in the assay on SK-MEL-5 melanoma; 102% in the assay with UACC-62 melanoma; 106% with LOX IMVI melanoma; 111% with SK-MEL-28 melanoma; 119% in the assay on SK-MEL-2 melanoma; 114% with EKVX NSCLC. Moreover, the growth in the assay on SN12C renal was 104%; with UO-31 renal, 79.4%; with TK-10 renal, 105%; in the assay on ACHN renal it was 115%; in the assay with CCRF-CEM leukemia it was 101%; with MOLT-4 leukemia, 102%.

As to `N#C/C(=C\c1ccc(C#N)cc1)C(=O)c1ccccc1`, the growth in the assay on HCT-15 colon is 95.7%; in the assay on HT29 colon it was 104%; in the assay on SNB-75 CNS, 77.8%; in the assay with SNB-19 CNS, 93.4%; with U251 CNS, 94.3%; with PC-3 prostate, 87.6%. Also, the growth in the assay on SK-MEL-5 melanoma is 106%; in the assay with UACC-62 melanoma, 92.8%; in the assay on LOX IMVI melanoma it was 98.8%; with SK-MEL-28 melanoma, 121%; with SK-MEL-2 melanoma it was 101%; in the assay on EKVX NSCLC, 109%. Moreover, the growth with SN12C renal was 95.7%; in the assay with UO-31 renal, 89.1%; in the assay on TK-10 renal, 132%; with ACHN renal, 101%; with A498 renal, 118%; in the assay on CCRF-CEM leukemia, 92.9%.

Regarding `CCOC(=O)C(=O)CC(=O)c1ccccc1`, the growth in the assay on HCT-15 colon was 102%; with HT29 colon it was 103%; in the assay on SNB-75 CNS, 91.7%; in the assay with SNB-19 CNS it was 100%; in the assay on U251 CNS it was 93.3%; in the assay with PC-3 prostate, 89.4%. Also, the growth in the assay with SK-MEL-5 melanoma was 95%; with UACC-62 melanoma, 93.3%; in the assay on LOX IMVI melanoma it was 98.6%; in the assay with SK-MEL-28 melanoma, 106%; with SK-MEL-2 melanoma it was 96.9%; in the assay on EKVX NSCLC, 97.4%. For the same molecule, the growth in the assay with SN12C renal is 100%; in the assay with UO-31 renal it was 85.3%; in the assay on TK-10 renal, 113%; with ACHN renal it was 94.8%; with CAKI-1 renal it was 95.4%; with CCRF-CEM leukemia it was 114%. Besides, in the assay with MOLT-4 leukemia, the growth is 104%.

`COc1ccc2c(c1)Nc1ccccc1S2`: the growth is 104% in the assay on HCT-15 colon; 104% in the assay on HT29 colon; 108% with SNB-75 CNS; 110% with SNB-19 CNS; 97.2% with U251 CNS; 97.9% in the assay with PC-3 prostate. The growth in the assay on SK-MEL-5 melanoma was 101%; in the assay on UACC-62 melanoma it was 96.2%; in the assay with LOX IMVI melanoma, 113%; with SK-MEL-28 melanoma, 114%; with SK-MEL-2 melanoma, 112%; in the assay with EKVX NSCLC it was 105%. Further, the growth was 107% in the assay with SN12C renal; 93% in the assay on UO-31 renal; 107% with TK-10 renal; 114% in the assay on ACHN renal; 104% in the assay on CCRF-CEM leukemia; 106% in the assay on MOLT-4 leukemia.

With `CCOS(=O)(=O)c1ccc([N+](=O)[O-])cc1`, the growth with HCT-15 colon is 110%; in the assay with HT29 colon, 94%; with SNB-75 CNS, 87%; with SNB-19 CNS, 101%; in the assay with U251 CNS it was 99.2%; in the assay on PC-3 prostate, 97.9%. Also, the growth in the assay with SK-MEL-5 melanoma was 102%; with UACC-62 melanoma it was 101%; with LOX IMVI melanoma, 97.7%; in the assay on SK-MEL-28 melanoma, 107%; with SK-MEL-2 melanoma, 102%; in the assay on EKVX NSCLC it was 110%. For the same molecule, the growth in the assay on SN12C renal was 101%; with UO-31 renal, 88.9%; in the assay with TK-10 renal, 95%; in the assay with ACHN renal it was 103%; with CAKI-1 renal, 99%; in the assay with CCRF-CEM leukemia, 99.2%. Further, the growth with MOLT-4 leukemia was 98.5%.

As to `ClCC(Cl)[C@@H]1CC2C=CC1C2` (stereo partly specified), the growth is 109% in the assay on HCT-15 colon; 107% in the assay with HT29 colon; 93.6% in the assay on SNB-75 CNS; 104% with SNB-19 CNS; 99.5% in the assay on U251 CNS; 102% in the assay with PC-3 prostate. Also, the growth was 99.1% in the assay on SK-MEL-5 melanoma; 98.7% in the assay on UACC-62 melanoma; 97.7% in the assay on LOX IMVI melanoma; 106% in the assay on SK-MEL-28 melanoma; 112% with SK-MEL-2 melanoma; 98.3% with EKVX NSCLC. Also, the growth in the assay on SN12C renal was 102%; in the assay on UO-31 renal it was 88.7%; in the assay on TK-10 renal, 114%; in the assay with ACHN renal it was 108%; in the assay on CAKI-1 renal, 100%; with MOLT-4 leukemia it was 114%.

As to `CN(C)Cc1ccccn1`, the growth was 105% with HCT-15 colon; 97.4% with HT29 colon; 95.7% in the assay on SNB-75 CNS; 103% with SNB-19 CNS; 99.4% with U251 CNS; 90.3% in the assay on PC-3 prostate. Also, the growth with SK-MEL-5 melanoma is 101%; with UACC-62 melanoma, 97.8%; in the assay with LOX IMVI melanoma, 96.3%; in the assay on SK-MEL-28 melanoma it was 102%; in the assay on SK-MEL-2 melanoma, 107%; in the assay with EKVX NSCLC, 99.5%. Also, the growth in the assay with SN12C renal was 100%; with UO-31 renal it was 87.8%; with TK-10 renal, 105%; in the assay on ACHN renal it was 102%; in the assay on CAKI-1 renal, 96.8%; with MOLT-4 leukemia it was 107%.
